Measured values: PubChem BioAssay (NCI)
This is part of a sample that, as a whole, favours compounds with a hit. Of some 83,000 tested, about 20% had one in any assay.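 How to read the values: 0–100, growth inhibition (40 = 60% inhibited); 0, no net growth; -100 to 0, cell death (-40 = 40% of starting cells died; -100 = all dead).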 The source made the active and inactive calls. How the source made its calls: active means growth percent below 10; inactive means the rest.

Experiments:
Assay in all cases: NCI-60 one-dose screen, 48 h (100 = growth as untreated, 0 = no growth, -100 = all killed)
Conditions in all cases: 10 µM
[1] = test system: DU-145 prostate
[2] = test system: K-562 leukemia
[3] = test system: MALME-3M melanoma
[4] = test system: MDA-MB-231 breast
[5] = test system: RXF 393 renal
[6] = test system: SF-268 CNS
[7] = test system: SF-295 CNS
[8] = test system: SF-539 CNS
[9] = test system: UACC-257 melanoma
[10] = test system: M14 melanoma
[11] = test system: HCT-15 colon
[12] = test system: HT29 colon
[13] = test system: SNB-75 CNS
[14] = test system: SNB-19 CNS
[15] = test system: U251 CNS
[16] = test system: PC-3 prostate
[17] = test system: SK-MEL-5 melanoma
[18] = test system: UACC-62 melanoma
[19] = test system: LOX IMVI melanoma
[20] = test system: SK-MEL-28 melanoma

Measured: growth

O=[N+]([O-])c1ccc(/C(=C/c2ccccc2)[n+]2ccccc2)cc1
inactive: [1] 127% | [2] 91.9% | [3] 125% | [4] 111% | [5] 105% | [6] 128% | [7] 102% | [8] 107% | [9] 101% | [10] 114% | [11] 104% | [12] 106% | [13] 98.7% | [14] 103% | [15] 94.3% | [16] 99% | [17] 103% | [18] 100% | [19] 105% | [20] 105%

Cc1cc(CCNC=O)c(C)c2c1sc1ccccc12
inactive: [1] 112% | [2] 97.2% | [3] 105% | [4] 79.9% | [5] 80% | [6] 92.5% | [7] 94.8% | [8] 87.2% | [9] 90.1% | [10] 118% | [11] 90.2% | [12] 97.1% | [13] 81.9% | [14] 85.1% | [15] 92% | [16] 84.7% | [17] 78.8% | [18] 79.1% | [19] 98.4% | [20] 89.9%

CC[C@@H](C(=O)[C@H](C)[C@H](O)[C@@H](C)[C@H]1O[C@H]([C@@H](CC)C(=O)O)CC[C@H]1C)C1O[C@]2(C=C[C@@H](O)[C@]3(CC[C@@](C)([C@H]4CC[C@](O)(CC)[C@H](C)O4)O3)O2)[C@H](C)C[C@@H]1C (stereo not given in full)
inactive: [1] 51.3% | [4] 17.3% | [6] 38% | [9] 35.3% | [11] 25.7% | [12] 26.1% | [15] 14.2% | [16] 27.5% | [19] 29.3%
active: [2] 6.72% | [3] -83.6% | [5] -8.61% | [7] -12.6% | [8] 2.48% | [10] -38.8% | [13] -12.7% | [14] -13.3% | [17] -99.2% | [18] -92.2% | [20] -93%

NC(N)=N/N=C(\N=Nc1ccccc1)c1ccc(Cl)cc1
active: [2] 1.17% | [4] -12.5% | [7] -5.99% | [18] -29.6% | [19] -7.27%
inactive: [1] 47.3% | [3] 85.6% | [5] 41.5% | [6] 34.2% | [8] 19.7% | [9] 70.9% | [10] 10.2% | [11] 22.1% | [12] 21.2% | [13] 60.6% | [14] 81.9% | [15] 36.3% | [16] 25.1% | [17] 65.1% | [20] 75.3%

COc1cc(/C=C/c2cc(/C=C/c3ccc(O)c(OC)c3)[nH]c(=O)n2)ccc1O
inactive: [1] 80.4% | [2] 42% | [3] 53.6% | [4] 54.2% | [5] 23.7% | [6] 48.2% | [7] 92.8% | [8] 69% | [9] 62.5% | [10] 75.5% | [11] 81.8% | [13] 44.3% | [14] 82.6% | [15] 55.6% | [16] 61% | [17] 70.7% | [18] 63.3% | [19] 49% | [20] 50.9%
active: [12] -6.41%

Cc1ccc(/C=C2/C(=O)N(C)c3ccc(S(=O)(=O)Nc4ccc(C(C)(C)C)cc4)cc32)s1
inactive: [1] 87.3% | [2] 79.8% | [3] 57.6% | [4] 35.2% | [5] 41.8% | [6] 67.4% | [7] 88% | [8] 23% | [9] 85.7% | [10] 83.1% | [11] 83.8% | [12] 75.7% | [14] 66.6% | [15] 62.6% | [16] 56.6% | [17] 89.4% | [18] 74.9% | [19] 58.1% | [20] 81.8%
active: [13] -9.41%

O=C(CN(C1CCCCC1)C1CCCCC1)Nc1ccc(S(=O)(=O)c2ccc(NC(=O)CN(C3CCCCC3)C3CCCCC3)cc2)cc1
active: [1] -47.9% | [2] -29.8% | [3] -67.4% | [4] -49.4% | [5] -61.4% | [6] -7.58% | [8] -89.9% | [9] -17.9% | [10] -59.4% | [11] -33.7% | [12] -84.2% | [15] -75.9% | [16] -80% | [17] -76.5% | [18] -20.9% | [19] -81%
inactive: [7] 14.4% | [13] 55.8% | [14] 11.1% | [20] 12.2%

CCC(CC)n1c(C)cc(=O)n1C(CC)CC
inactive: [1] 113% | [2] 105% | [3] 142% | [4] 109% | [5] 111% | [6] 100% | [7] 100% | [8] 96.7% | [9] 106% | [10] 110% | [11] 106% | [12] 111% | [13] 95.3% | [14] 96% | [15] 105% | [16] 104% | [17] 98.4% | [18] 101% | [19] 102% | [20] 107%
